Results published in PubChem BioAssay (Tox21).
Records with an inconclusive call do not appear. A call without a number means that no potency is given here. Calls of active or inactive are those of the source. Calls come from the whole dose curve; as a rule, active = well fitted curve in the direction sought with a large enough effect in the repeat runs; inconclusive = weak or mixed curves; inactive = no such curve, though single readings can be large; an effect the other way counts as inactive or inconclusive.

Assays:
[1] = target: Cytochrome P450 2C19 (Homo sapiens) (UniProt P33261); assay: Cytochrome P450 Family 2 Subfamily C Member 19 (CYP2C19) small molecule antagonists: luciferase reporter qHTS assay (AID 1671197); conditions: P450-Glo CYP2C19 enzyme, luciferin luminescence, 1 h; series mostly up to 52.9 µM; note: nearly all actives have a fitted effect of over 65% in size
Sequence of Cytochrome P450 2C19 (Homo sapiens) (P33261 whole entry, looked up): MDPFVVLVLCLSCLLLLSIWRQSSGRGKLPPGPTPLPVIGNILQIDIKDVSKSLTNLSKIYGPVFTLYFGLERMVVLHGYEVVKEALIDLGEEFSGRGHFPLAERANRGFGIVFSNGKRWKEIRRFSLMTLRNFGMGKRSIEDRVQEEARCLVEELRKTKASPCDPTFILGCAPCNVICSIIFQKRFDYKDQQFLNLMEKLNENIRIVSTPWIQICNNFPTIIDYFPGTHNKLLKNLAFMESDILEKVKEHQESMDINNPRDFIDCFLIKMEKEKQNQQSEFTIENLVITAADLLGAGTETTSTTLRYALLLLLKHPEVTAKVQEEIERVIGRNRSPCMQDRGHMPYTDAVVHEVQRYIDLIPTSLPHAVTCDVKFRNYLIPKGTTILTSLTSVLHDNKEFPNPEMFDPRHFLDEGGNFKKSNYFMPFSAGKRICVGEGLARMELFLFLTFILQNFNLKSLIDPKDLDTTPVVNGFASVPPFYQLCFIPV
Summary of the method: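 CYP2C19 P450-Glo, 1536-well qHTS. Cpd + enzyme/proluciferin substrate 10 min RT; + NADPH regen, 37C 1 h; stop with luciferin detection reagent, 20 min RT, luminescence (RLU). Pos ctrl ketoconazole.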

[2] = target: Cytochrome P450 2C9 (Homo sapiens) (UniProt P11712); assay: Cytochrome P450 Family 2 Subfamily C Member 9 (CYP2C9) small molecule antagonists: luciferase reporter qHTS assay (AID 1671198); conditions: P450-Glo CYP2C9 enzyme assay, luciferin luminescence; series mostly up to 115 µM; note: nearly all actives have a fitted effect of over 50% in size
Sequence of Cytochrome P450 2C9 (Homo sapiens) (P11712 whole entry, looked up): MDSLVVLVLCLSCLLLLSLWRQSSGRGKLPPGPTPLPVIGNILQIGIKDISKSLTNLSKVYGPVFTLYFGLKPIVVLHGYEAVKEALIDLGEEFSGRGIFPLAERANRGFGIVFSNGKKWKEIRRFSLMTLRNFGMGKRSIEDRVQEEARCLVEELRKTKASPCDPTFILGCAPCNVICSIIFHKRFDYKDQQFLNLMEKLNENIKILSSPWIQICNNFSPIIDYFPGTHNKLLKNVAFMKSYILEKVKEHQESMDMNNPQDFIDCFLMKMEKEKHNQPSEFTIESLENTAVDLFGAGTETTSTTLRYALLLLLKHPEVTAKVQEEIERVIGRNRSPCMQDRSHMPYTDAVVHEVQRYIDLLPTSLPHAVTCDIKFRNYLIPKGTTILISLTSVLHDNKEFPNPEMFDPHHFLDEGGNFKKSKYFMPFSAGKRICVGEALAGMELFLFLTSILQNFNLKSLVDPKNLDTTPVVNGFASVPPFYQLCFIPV
Summary of the method: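 Enzyme-substrate mix preincubated with compound 10 min at room temperature; reaction started with NADPH regeneration solution, 1 h 37C. Luminescent luciferin product read after 20 min detection reagent.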

[3] = target: Voltage-gated inwardly rectifying potassium channel KCNH2 (Homo sapiens) (UniProt Q12809); assay: Human Ether-a-go-go-Related Gene (hERG) channel small molecule antagonists: fluorescence cell-based qHTS assay (AID 1671200); conditions: hERG-U2OS cells, FluxOR thallium flux fluorescence; series mostly up to 76.8 µM; note: nearly all actives have a fitted effect of over 50% in size
Sequence of Voltage-gated inwardly rectifying potassium channel KCNH2 (Homo sapiens) (Q12809 whole entry, looked up): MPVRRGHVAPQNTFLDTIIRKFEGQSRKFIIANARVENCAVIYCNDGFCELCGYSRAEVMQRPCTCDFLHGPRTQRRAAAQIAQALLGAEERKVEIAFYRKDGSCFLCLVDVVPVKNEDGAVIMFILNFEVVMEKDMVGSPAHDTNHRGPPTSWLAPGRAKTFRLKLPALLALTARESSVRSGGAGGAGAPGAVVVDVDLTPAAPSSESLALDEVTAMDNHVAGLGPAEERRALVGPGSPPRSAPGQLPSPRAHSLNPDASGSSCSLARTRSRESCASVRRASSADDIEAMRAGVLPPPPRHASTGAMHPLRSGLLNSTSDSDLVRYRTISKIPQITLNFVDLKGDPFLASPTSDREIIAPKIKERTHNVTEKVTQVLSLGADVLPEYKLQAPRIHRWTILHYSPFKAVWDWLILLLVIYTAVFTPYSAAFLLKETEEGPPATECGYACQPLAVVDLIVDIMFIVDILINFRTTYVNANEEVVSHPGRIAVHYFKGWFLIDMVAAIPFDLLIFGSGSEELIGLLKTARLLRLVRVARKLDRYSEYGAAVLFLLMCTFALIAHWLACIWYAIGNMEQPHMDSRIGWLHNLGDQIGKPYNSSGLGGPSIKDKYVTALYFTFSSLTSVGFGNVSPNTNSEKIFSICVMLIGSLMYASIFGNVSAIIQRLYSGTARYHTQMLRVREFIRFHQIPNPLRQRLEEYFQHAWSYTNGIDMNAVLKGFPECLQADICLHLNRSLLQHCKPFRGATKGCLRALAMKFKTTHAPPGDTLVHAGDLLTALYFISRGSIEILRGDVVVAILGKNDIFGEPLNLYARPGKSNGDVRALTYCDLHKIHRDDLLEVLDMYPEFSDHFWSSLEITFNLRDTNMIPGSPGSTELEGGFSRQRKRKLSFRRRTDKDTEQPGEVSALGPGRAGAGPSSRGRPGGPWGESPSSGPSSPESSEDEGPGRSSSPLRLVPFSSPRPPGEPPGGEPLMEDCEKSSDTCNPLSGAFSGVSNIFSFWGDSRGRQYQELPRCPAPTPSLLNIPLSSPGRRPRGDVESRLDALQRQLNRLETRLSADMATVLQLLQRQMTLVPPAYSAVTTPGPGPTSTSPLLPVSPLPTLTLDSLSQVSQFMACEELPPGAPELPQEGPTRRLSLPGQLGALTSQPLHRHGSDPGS
Summary of the method: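 Thallium served as the potassium surrogate; its influx into dye-loaded U2OS cells carrying the channel was measured by fluorescence over 2 min.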

[4] = target: Cytochrome P450 3A4 (Homo sapiens) (UniProt P08684); assay: Cytochrome P450 Family 3 Subfamily A Member 4 (CYP3A4) small molecule antagonists: luciferase reporter qHTS assay (AID 1671201); conditions: P450-Glo CYP3A4 enzyme, luciferin luminescence, 1 h; series mostly up to 115 µM; note: nearly all actives have a fitted effect of over 50% in size
Sequence of Cytochrome P450 3A4 (Homo sapiens) (P08684 whole entry, looked up): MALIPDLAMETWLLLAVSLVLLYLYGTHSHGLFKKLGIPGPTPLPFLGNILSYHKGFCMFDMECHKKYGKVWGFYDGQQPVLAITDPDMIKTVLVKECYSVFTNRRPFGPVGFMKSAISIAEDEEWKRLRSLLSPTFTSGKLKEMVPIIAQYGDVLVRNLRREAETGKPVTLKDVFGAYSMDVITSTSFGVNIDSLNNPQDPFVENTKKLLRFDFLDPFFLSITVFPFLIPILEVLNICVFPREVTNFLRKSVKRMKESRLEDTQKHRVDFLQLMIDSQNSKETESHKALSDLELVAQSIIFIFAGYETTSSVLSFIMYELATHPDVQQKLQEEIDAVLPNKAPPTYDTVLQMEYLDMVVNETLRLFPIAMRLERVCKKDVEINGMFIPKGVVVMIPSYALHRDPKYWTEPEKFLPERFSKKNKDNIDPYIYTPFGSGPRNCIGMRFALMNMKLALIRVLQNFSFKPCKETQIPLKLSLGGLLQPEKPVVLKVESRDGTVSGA
Summary of the method: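 Relative luminescence units after 20 min with luciferin detection reagent served as read-out. Beforehand, CYP3A4 turned over a proluciferin substrate for 1 h at room temperature with NADPH regeneration, following 10 min compound preincubation.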

[5] = target: Cytochrome P450 1A2 (Homo sapiens) (UniProt P05177); assay: Cytochrome P450 Family 1 Subfamily A Member 2 (CYP1A2) small molecule antagonists: luciferase reporter qHTS assay (AID 1671199); conditions: P450-Glo CYP1A2 enzyme, luciferin luminescence, 1 h; series mostly up to 53 µM; note: nearly all actives have a fitted effect of over 50% in size
Sequence of Cytochrome P450 1A2 (Homo sapiens) (P05177 whole entry, looked up): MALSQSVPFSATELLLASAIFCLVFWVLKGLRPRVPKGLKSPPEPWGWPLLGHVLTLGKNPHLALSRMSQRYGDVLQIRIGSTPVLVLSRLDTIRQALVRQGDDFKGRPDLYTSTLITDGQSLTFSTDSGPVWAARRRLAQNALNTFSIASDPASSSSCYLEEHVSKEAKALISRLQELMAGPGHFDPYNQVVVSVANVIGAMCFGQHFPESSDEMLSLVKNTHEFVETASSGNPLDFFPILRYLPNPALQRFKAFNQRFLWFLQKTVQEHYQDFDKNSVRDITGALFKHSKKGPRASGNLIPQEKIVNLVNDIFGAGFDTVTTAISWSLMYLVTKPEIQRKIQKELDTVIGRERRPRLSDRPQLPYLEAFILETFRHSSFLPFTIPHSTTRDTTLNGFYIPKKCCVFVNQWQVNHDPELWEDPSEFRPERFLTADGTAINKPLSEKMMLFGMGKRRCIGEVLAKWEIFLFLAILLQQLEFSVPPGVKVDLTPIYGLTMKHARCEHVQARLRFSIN
Summary of the method: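 Room-temperature CYP1A2 reaction with proluciferin substrate: compounds added from DMSO, 10 min preincubation, NADPH regeneration for 1 h. Luciferin detection reagent then added; luminescence recorded as RLU.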
Potency is the fitted concentration of half-maximal effect.

Compound	Potency [1]	Potency [2]	Potency [3]	Potency [4]	Potency [5]
COC(=O)CCS	70.4 µM (active)	inactive	inactive	inactive	
C[C@H]1C[C@H](O)c2ccsc2S1(=O)=O	inactive	inactive	inactive	inactive	
Cc1cc(O)c(C)c(C)c1O	inactive		inactive		15.5 µM (active)
Nc1nc2ccc([N+](=O)[O-])cc2s1	35.6 µM (active)		inactive		9.74 µM (active)
CC(=O)N/N=C/c1ccc([N+](=O)[O-])o1	inactive	inactive	inactive	inactive	
Cc1c(C)c2c(c(C)c1OC(=O)CCC(=O)OCCO)CC[C@@](C)(CCC[C@H](C)CCC[C@H](C)CCCC(C)C)O2	inactive		inactive		27.5 µM (active)
Cc1ccc(C(C)(C)O)cc1	inactive	inactive	inactive	inactive	
CC[N+](CC)(CCNC(=O)C(=O)NCC[N+](CC)(CC)Cc1ccccc1Cl)Cc1ccccc1Cl	inactive	inactive	inactive	inactive	
N#[N+]c1ccc2c(S(=O)(=O)[O-])cccc2c1O	20 µM (active)	39.9 µM (active)	inactive		
CC(C)(c1ccccc1)c1ccccc1	inactive	inactive		inactive	
CC1(CN2CCC(n3c(=O)[nH]c4ccccc43)CC2)OCc2ccccc2-n2cccc21 (stereo unspecified)	21.9 µM (active)	13.8 µM (active)	8.49 µM (active)		
O=C(OC(=O)c1ccccc1)c1ccccc1	inactive	inactive	inactive	inactive	
C=CC(=O)[O-].C=CC(=O)[O-].[Zn+2]	27.6 µM (active)	61.8 µM (active)	inactive		
O=[N+]([O-])c1cc(C2CCCCC2)c(O)c([N+](=O)[O-])c1	39.8 µM (active)	8.91 µM (active)	inactive	inactive	
CCC(C)(C)OC	inactive	inactive	inactive	inactive	
O=C1c2ccccc2C(=O)N1CCc1noc(-c2ccc(CN3CCCCCC3)s2)n1	8.19 µM (active)	20.6 µM (active)	20.1 µM (active)	0.231 µM (active)	
CC1(C)S[C@@H]2[C@H](NC(=O)C(c3ccccc3)S(=O)(=O)O)C(=O)N2[C@H]1C(=O)O (stereo partly specified)	inactive	inactive	inactive	inactive	
CCOC(=O)c1ccccc1C(=C1C=C(Br)C(=O)C(Br)=C1)c1cc(Br)c(O)c(Br)c1	inactive	23.7 µM (active)	inactive		
CC(O)c1ccccc1 (stereo unspecified)	inactive	inactive	inactive	inactive	
CCCCC(CC)CN (stereo unspecified)	inactive	inactive	inactive	inactive	
COC(=O)[C@H]1[C@H]2C[C@@H]3c4[nH]c5cc(OC)ccc5c4CCN3C[C@H]2C[C@@H](OC(=O)/C=C/c2ccc(O)c(OC)c2)[C@@H]1OC	inactive		0.848 µM (active)		inactive
CCc1ccccc1	inactive	inactive	inactive	inactive	
C=CC(C)(CCC=C(C)C)OC(=O)CC(C)C (stereo unspecified)	35.6 µM (active)	35.6 µM (active)	inactive	35.6 µM (active)	
O=C1c2ccccc2C(=O)C1c1ccc(Br)cc1	1.55 µM (active)	3.47 µM (active)	inactive	inactive	
O=C1c2ccccc2C(=O)C1c1nc2ccccc2c(Br)c1O	inactive		inactive		10 µM (active)
CCCCCCCC/C=C\CCCCCCCCO	inactive		inactive	inactive	28.2 µM (active)
CC(C)C[C@H](NC(=O)[C@H](CCc1ccccc1)NC(=O)CN1CCOCC1)C(=O)N[C@@H](Cc1ccccc1)C(=O)N[C@@H](CC(C)C)C(=O)[C@@]1(C)CO1	inactive		inactive		inactive
O=Cc1c2ccccc2c(Cl)c2ccccc12	inactive		inactive	inactive	1.38 µM (active)
